Among the data in PubChem BioAssay AID1445 (SRMLSC, 2008) are inhibition values, retold here.

Among all 220,000 compounds or so, about 910 (0.41%) were called active. Only a selection was taken, and actives are over-represented in it overall. Potency and affinity values are given separately. Values without a mark were called inactive.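 The calls were made as follows: active = primary inhibition above the hit cutoff, then over 50% inhibition at one or more dose response concentrations (cut at about 23% in these data, passing the limit was not always enough); inconclusive = conflicting primary data, or primary hits not chosen for dose response; inactive = low primary inhibition, or under 50% at every dose.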

By inhibition is commonly meant the drop in the measured response relative to a control, in per cent.

The target of this assay is Aminopeptidase N (Plasmodium falciparum (isolate 3D7)) (UniProt O96935). The assay is described as follows: malaria alanyl aminopeptidase activity blockers – biochemical, fluorogenic H-Leu-NHMec substrate, 1536-well (AID 1445).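 Also: plate controls were DMSO full reaction for no effect and no enzyme background for full effect.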 To be noted: recombinant M1AAP, H-Leu-NHMec fluorogenic kinetic assay; at 30 µM, stronger effect = higher value unless noted.
Chain of Aminopeptidase N (Plasmodium falciparum (isolate 3D7)) (O96935 whole entry, looked up): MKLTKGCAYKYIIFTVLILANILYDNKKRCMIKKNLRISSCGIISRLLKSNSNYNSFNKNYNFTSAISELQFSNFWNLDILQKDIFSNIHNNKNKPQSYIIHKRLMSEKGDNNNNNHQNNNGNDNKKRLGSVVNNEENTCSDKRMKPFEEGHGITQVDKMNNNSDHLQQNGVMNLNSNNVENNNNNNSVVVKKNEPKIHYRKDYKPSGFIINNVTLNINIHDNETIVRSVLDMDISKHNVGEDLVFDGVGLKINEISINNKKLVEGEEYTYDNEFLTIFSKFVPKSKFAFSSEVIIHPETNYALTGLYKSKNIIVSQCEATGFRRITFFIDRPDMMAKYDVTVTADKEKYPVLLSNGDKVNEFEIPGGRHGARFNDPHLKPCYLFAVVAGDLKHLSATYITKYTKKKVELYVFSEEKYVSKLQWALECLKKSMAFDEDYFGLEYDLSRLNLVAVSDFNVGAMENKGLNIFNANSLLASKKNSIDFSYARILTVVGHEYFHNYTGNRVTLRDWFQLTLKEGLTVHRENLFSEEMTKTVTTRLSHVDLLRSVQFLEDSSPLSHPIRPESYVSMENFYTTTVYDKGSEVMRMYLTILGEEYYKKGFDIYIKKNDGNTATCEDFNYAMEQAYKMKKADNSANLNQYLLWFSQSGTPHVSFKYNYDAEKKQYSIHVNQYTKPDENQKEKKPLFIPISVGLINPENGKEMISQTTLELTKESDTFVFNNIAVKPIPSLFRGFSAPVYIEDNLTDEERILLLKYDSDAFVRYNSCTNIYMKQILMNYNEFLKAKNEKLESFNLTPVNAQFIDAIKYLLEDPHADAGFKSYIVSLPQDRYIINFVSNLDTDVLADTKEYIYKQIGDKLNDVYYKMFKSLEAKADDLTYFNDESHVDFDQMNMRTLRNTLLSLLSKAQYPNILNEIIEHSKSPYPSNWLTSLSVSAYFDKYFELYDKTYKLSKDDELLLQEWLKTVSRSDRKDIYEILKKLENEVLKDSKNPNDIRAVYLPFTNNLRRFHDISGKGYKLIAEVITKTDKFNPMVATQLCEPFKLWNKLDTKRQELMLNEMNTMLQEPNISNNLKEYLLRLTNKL
`CC(=O)NC(=S)Nc1ccc([N+](=O)[O-])cc1C`: the inhibition is 3.35%.

`COc1ccccc1-c1c(NC(=O)c2ccco2)n(C)c2ccccc2c1=O`: the inhibition was 5.76%.

On to `Nc1ccc2nc(-c3ccc(Cl)cc3)[nH]c2c1`, for which the inhibition was 14%.

Turning to `Cc1nc2sc(C(c3ccc(C(C)C)cc3)N3CCN(CCO)CC3)c(O)n2n1` (stereo not given), the inhibition is 1.32%.

Consider `Cc1cc(C)cc(-n2cccc2/C=C2/C(=N)N3C(=NC2=O)SN=C3S(C)(=O)=O)c1`, for which the inhibition is 18.4%.

With `CN(C)CCNC(=O)CN1C(=O)COc2ccc(C(C)(C)C)cc21`, the inhibition is 0.77%.

`CCN(CC)CCOC(=O)c1ccc(N/C=C(/C#N)c2nc(-c3ccc(OC)cc3)cs2)cc1`: the inhibition was 4.36%.

`CCOC(=O)c1c(-c2ccc(OC)cc2)csc1NC(=O)CSc1ccccc1`: the inhibition is 9.31%.

With `COc1ccc(-c2nn(-c3ccccc3)cc2/C=C/C(=O)OCC(=O)Nc2cccc(C#N)c2)cc1`, the inhibition was 0.99%.

As to `CC(=O)Nc1cc(C(=O)OC(C(=O)c2ccccc2)c2ccccc2)ccc1C` (stereo not given), the inhibition was 2.38%.

Consider `COc1ccc(C2/C(=C(/O)c3ccccc3)C(=O)C(=O)N2CCO)cc1` (stereo not given), for which the inhibition was 2.56%.

Turning to `Cc1ccc2c(c1)sc1ncc(NC(=O)c3ccc(F)cc3)c(=O)n12`, the inhibition is -0.5%.

Take `COc1ccc(/C=C(/C#N)C(=O)Nc2ccc(O)cc2)cc1C(=O)O`: the inhibition was 15.9%.

Consider `CN1C(=O)/C(=C/c2ccccc2OCc2ccc(C(=O)O)cc2)NC1=S`, for which the inhibition is 22.6%.

As to `Cc1[nH]n(-c2ccccc2)c(=O)c1-c1ccc(Cl)cc1`, the inhibition was 17.9%.

Consider `Cc1ccc(SCC(=O)c2ccc[nH]2)cc1`, for which the inhibition was 2.44%.

Turning to `CCC(C)NCCCCOc1cc(C)cc(C(C)C)c1` (stereo not given), the inhibition was 3.28%.

In the case of `CCOC(=O)C1(CC2CCCCO2)CCN(C(=O)Nc2ccccc2CC)CC1` (stereo not given), the inhibition is 1.45%.

Consider `CCCOc1ccc(C(C)=O)cc1CSCCC#N`, for which the inhibition was 11.4%.

For `COc1cc(/C=C/c2nc(-c3ccccc3O)n[nH]2)cc(OC)c1OC`, the inhibition is 1.7%.

Regarding `Cc1ccc(-c2n[nH]c(=O)c3ccccc23)cc1N`, the inhibition was 12.6%.

`O=C1CN2C(=Nc3ccc(Cl)cc3C2c2ccccc2)CN1` (stereo not given): the inhibition was 27.9% (active).

As to `CCOC(=O)C1=C2NC(=O)c3ccccc3N2C(=O)C1`, the inhibition is 7.37%.

As for `O=C(CSc1nnc(-c2ccccc2)n1C1CCCCC1)Nc1ccc(S(=O)(=O)Nc2ccccn2)cc1`, the inhibition was 1.56%.

Regarding `Cc1ccccc1-c1cnn(-c2cccc([N+](=O)[O-])c2)c1N`, the inhibition was 1.77%.

As for `Cc1cnc(C(=O)Nc2ccccc2F)cn1`, the inhibition was 0.48%.

Take `CC12CCC(C/C1=N\N=C1\NC(=O)/C(=C\c3cccc(Br)c3)S1)C2(C)C` (stereo not given): the inhibition was 6.04%.

On to `Cn1cnnc1SC1CCCCC1NS(=O)(=O)c1ccccc1` (stereo not given), for which the inhibition is -1.9%.

For `O=C(CO/N=C/c1c(Cl)cccc1Cl)NNC(=O)c1cccc(Cl)c1`, the inhibition is 0.37%.

With `c1cc2c(cc1C1=NNC(=NC3CC3)SC1)OCCO2`, the inhibition was 8.68%.

For the compound `Cc1ccc(-c2nc(CN3CCN(c4cnccn4)CC3)c(C)o2)o1`, the inhibition is 5.52%.

With `COc1ccc(C(=O)NNC(=O)CSc2nnc(C)n2C)cc1`, the inhibition was 1%.

Consider `CCOC(=O)c1c(-c2ccc(C)o2)csc1NC(=O)CSc1ncn[nH]1`, for which the inhibition was 0.41%.

Regarding `COc1ccc(-c2cc(C(=O)NCc3ccccc3)no2)cc1OC`, the inhibition is -1.3%.

As for `CCOC(=O)NNS(=O)(=O)c1cc(Br)ccc1Br`, the inhibition is -1.42%.

Consider `CC(C)CC(C(=O)NC(=O)NCc1ccccc1)N1C(=O)c2ccccc2C1=O` (stereo not given), for which the inhibition is 7.55%.

Take `Cc1cc2c(C)c(C)c(=O)[nH]c2cc1N`: the inhibition is 25.2% (active).

For the compound `Nc1nnc(CC(=O)N/N=C/c2cccc([N+](=O)[O-])c2)s1`, the inhibition was -3.46%.

Regarding `CC12CC(NC(=O)N1CCc1ccccc1)c1ccccc1O2` (stereo not given), the inhibition is 4.6%.

For the compound `COc1ccc(CNC(=O)C(c2ccncc2)N(C(=O)Cc2cccs2)c2ccccc2C)cc1` (stereo not given), the inhibition is -1.48%.

With `COc1ccc(S(=O)(=O)Nc2ccc(O)c(Sc3ncn[nH]3)c2)cc1`, the inhibition was 18%.

Regarding `O=C(Nc1ccc2nn(-c3ccccc3)nc2c1)c1cccs1`, the inhibition is -15.1%.

Take `COC(=O)CCC(=O)NNC(=O)Cc1ccccc1`: the inhibition is 1.14%.

For `O=C(C1CCCCN1S(=O)(=O)c1ccccc1[N+](=O)[O-])N1CCCC1` (stereo not given), the inhibition was -3.36%.

With `Cc1occc1-c1nnc(SCC(=O)Nc2ccccc2)n1CCc1ccccc1`, the inhibition was 0.44%.

For `CC(=O)Cc1nsc(NC(=O)c2ccc(COc3ccc(C)cc3)o2)n1`, the inhibition is 8.72%.

Consider `CCCN=C(C)C1=C(O)c2ccccc2C1=O`, for which the inhibition is 3.71%.

`CC1(C)OC(=O)C(=Cc2ccc(-c3ccc(Cl)c(C(=O)O)c3)o2)C(=O)O1`: the inhibition was 8.63%.

`O=C(O)COc1ccccc1C(Nc1ccccn1)c1cc(Cl)c2cccnc2c1O` (stereo not given): the inhibition was 23.1%.

As for `CC1=NN(c2ccccc2)C(=O)C1C(=O)c1ccccc1` (stereo not given), the inhibition is 14.1%.

As for `CCn1c(SCC(=O)Nc2nc3ccccc3s2)nnc1-c1ccc(Br)cc1`, the inhibition was 4.22%.

For the compound `N=c1c(C(=O)NCC2CCCO2)cc2c(=O)n3ccccc3nc2n1Cc1cccnc1` (stereo not given), the inhibition is 20%.

For the compound `CCN(CC)c1ccc(/C=C2/C(=O)N(c3ccc([N+](=O)[O-])cc3)N=C2N2CCOCC2)cc1`, the inhibition was -6.76%.

`O=C(O)CC/C(=C\c1ccc(Cl)c([N+](=O)[O-])c1)c1nc2ccccc2s1`: the inhibition was 15.7%.

Take `O=C(Nc1ccccc1N1CCOCC1)c1ccccc1NS(=O)(=O)c1ccc(F)c(F)c1`: the inhibition was 5.56%.

Turning to `CCC(=O)NC(=S)NNC(=O)COc1ccc(Br)cc1`, the inhibition is -1.75%.

In the case of `CCc1cccc(CC)c1NC(=O)c1ccc(-n2cncn2)nc1`, the inhibition was 3.55%.

In the case of `CCOC(=O)Cc1nnc(NC(=O)C(CC)Sc2nnc3c4ccccc4n(C)c3n2)s1` (stereo not given), the inhibition was 23.4% (active).

As to `CCOc1cc(C(=O)N(C)Cc2cc3ccccc3[nH]c2=O)cc(OCC)c1OCC`, the inhibition was 4.4%.

As to `CSc1nnc(C)c(=O)n1COC(=O)COc1ccccc1`, the inhibition was 0.02%.

On to `COc1cc(NC(=O)CN(C)Cc2cccc(F)c2)c(C)cc1[N+](=O)[O-]`, for which the inhibition is 13.2%.

Turning to `CCn1cc(C(=O)O)c(=O)c2cc(F)c(N/N=C/c3ccccc3[N+](=O)[O-])cc21`, the inhibition was -4.53%.

With `COc1ccc(CN2C(=O)c3cccc4cccc(c34)C2=O)cc1`, the inhibition was -0.38%.

For the compound `Cc1nc(SCC(=O)O)c2oc3ccccc3c2n1`, the inhibition was 3.31%.

As to `CC(C)CCNC(=O)C(c1ccco1)N(CCCO)C(=O)Cn1nnc(-c2ccc(F)cc2)n1` (stereo not given), the inhibition is 2.71%.

Regarding `O=[N+]([O-])c1cc(S(=O)(=O)N2CCCC2)ccc1NCCCN1CCOCC1`, the inhibition was 4.04%.

Turning to `CC(/C=C1\SC(=S)N(C(C(=O)O)C(C)C)C1=O)=C\c1ccccc1` (stereo not given), the inhibition is 14%.

In the case of `CCOc1cc(/C=C2\SC(=S)N(Nc3ccccc3)C2=O)ccc1O`, the inhibition is 14.7%.

On to `Cc1c(N=Cc2nc3ccccc3[nH]2)c(=O)n(-c2ccccc2)n1C`, for which the inhibition was 17.4%.

On to `O=C(Cc1sc(Nc2ccccc2)nc1-c1ccccc1)NCc1ccccc1`, for which the inhibition was 7.32%.

`CCOc1ccc(C2CC(=O)NC3=C2C(=O)CCC3)cc1Cl` (stereo not given): the inhibition was 1.99%.

As for `O=C(O)CSc1nnc(-c2ccccc2O)n1Cc1ccccc1`, the inhibition was 6.98%.

As to `Cc1c(CCC(=O)O)c(=O)oc2cc(O)ccc12`, the inhibition is 18.6%.

Consider `Cc1csc(SCC(=O)NC2CCCCC2)n1`, for which the inhibition was -5.21%.

For the compound `O=C(Cc1ccc(Br)cc1)N/N=C/c1ccc(-c2cccc(C(=O)O)c2)o1`, the inhibition was 14.3%.

Regarding `O=C(Nc1cc(C(F)(F)F)ccc1Cl)C(Sc1nnc(-c2cccs2)o1)c1ccccc1` (stereo not given), the inhibition was -4.08%.

Take `O=c1c2ccccc2nc(COc2ccccc2)n1/N=C/c1ccc(O)c(O)c1`: the inhibition is 14.6%.

Take `CCCCC1(C)OC(=O)C(=Cc2ccc(-c3ccc(Cl)c(C(=O)O)c3)o2)C(=O)O1` (stereo not given): the inhibition was 9.08%.

Consider `CCOC(=O)N=Nc1c(O)n(CC)c2ccccc12`, for which the inhibition is 3.07%.

Turning to `CCc1nnc(NC(=O)CSc2nnc(-c3ccco3)o2)s1`, the inhibition is -0.37%.

Consider `COC(=O)CSc1nnc(-c2ccc(NS(=O)(=O)c3ccccc3)cc2)o1`, for which the inhibition was 7.24%.

Consider `COc1ccc(N/N=C(\C=N\O)C(=O)c2ccc(OC)cc2)cc1`, for which the inhibition is 24.1% (active).

In the case of `Cn1cnc2c(N/N=C/c3cccs3)ncnc21`, the inhibition is 7.29%.

Consider `O=C(O)c1ccc(-c2ncc[nH]2)cc1`, for which the inhibition was 2.64%.

As to `CC1=NN(C(=O)Cc2ccc([N+](=O)[O-])cc2)C(O)(c2cccnc2)C1` (stereo not given), the inhibition was 7.72%.

For the compound `N#Cc1c(NC(=O)CCN2C(=O)c3ccccc3C2=O)oc(-c2ccccc2)c1-c1ccccc1`, the inhibition is 5.82%.

On to `COc1cc(/C=C/C(=O)O)cc(S(=O)(=O)Nc2cccc(SC)c2)c1OC`, for which the inhibition is 9.82%.

In the case of `CCn1c(CSc2nc3ccccc3s2)nnc1SCC(=O)c1ccc(Cl)cc1`, the inhibition was 11.1%.

Turning to `O=C(c1ccc(C(F)(F)F)cc1)C1CCCN(C(=O)CN2C(=O)CSC2=O)C1` (stereo not given), the inhibition was -2.21%.

As to `COc1ccc(NC(=O)c2ccccc2F)cc1Cl`, the inhibition is 5.75%.

With `CCCCN1C(=O)C(O)=C(C(C)=O)C1c1ccccc1[N+](=O)[O-]` (stereo not given), the inhibition is -0.46%.

For the compound `Cc1cc(C)n(-c2nc3ccccc3nc2N2CCCCCC2)n1`, the inhibition is 5.75%.

Turning to `O=C(O)CCC(=O)N1N=C(c2ccco2)CC1c1cccs1` (stereo not given), the inhibition was -6.29%.

With `CC(=O)Nc1ccc(S(=O)(=O)N2CCN(CC(O)COc3ccc4ccccc4c3)CC2)cc1` (stereo not given), the inhibition was 8.01%.

Regarding `CCOc1ccc(-c2cn(-c3cccc(SC)c3)c(=O)[nH]2)cc1`, the inhibition was 7.5%.
